Compounds with a hit are over-represented: about 2.8% of the library has one in this group of screens.
Six1-Eya2 blk = qHTS Assay for Inhibitors of the Six1/Eya2 Interaction | Homeobox protein SIX1 (Homo sapiens) + Protein phosphatase EYA2 (Homo sapiens), … | AlphaScreen GST-Six1/His-Eya2 binding, biochemical; active compounds read low | activity change, % (concentration not given with the values) | 0.56% of 360,000 active; in the data active = activity change below about -65%; inconclusive = mostly about -30% to -63%; also: % is scaled to controls: 0 for no effect and ±100 for the full control effect
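Six1/Eya2 binding was read as AlphaScreen signal after compounds were pinned into GST-Six1 plus His-tagged Eya2 (5X stock 250/500 nM) in pH 8.0 Tris/NaCl/TCEP buffer, beads added, then incubated 1 h, 37 C, dark.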
TGFb inhibitor = qHTS for Inhibitors of TGF-b. HepG2 CAGA-GFP TGF-b/SMAD3 reporter, GFP fluorescence, 18 h; TGF-beta stimulated, 500 pg/mL final. Potency, µM (top dose mostly 46.1 µM), inactives show top-dose activity, negative = inhibition, actives largely listed as inhibitors. 1.2% of 410,000 active. AID 588855, 2011; also: potency is read from the fitted curve at half-maximal effect; % is scaled to controls: 0 for no effect and ±100 for the full control effect; nearly all actives have a fitted effect of over 65% in size
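Inhibition was scored as loss of TGF-beta-induced (500 pg/mL final, 18 hours, 37 degrees C) GFP in HEPG2 cells carrying a CAGA-GFP reporter, in DMEM with 1% FBS. Well GFP was summed per cell; Activity was normalised to unstimulated and stimulated DMSO wells, then concentration-response fitting.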
HepG2 tox = qHTS for Inhibitors of TGF-b: Cytotox Counterscreen | 0.76% of 410,000 active | HepG2 CAGA-GFP viability, ATP luminescence, 18 h | Potency, µM (titrated, usually from 46.1 µM), without a hit: at the highest dose activity change, negative = cytotoxicity, hits mostly cytotoxic; also: potency is read from the fitted curve at half-maximal effect
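CellTiter-Glo luminescence gave cytotoxicity after 18 hours at 37 degrees C. The cells were HepG2 CAGA-GFP in 1% FBS DMEM, stimulated with 500 pg/mL TGF-beta after compound addition. %Activity was normalised to no-cell wells (complete cell-killing) and DMSO (no toxicity), and curves were fitted and classified.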
ATXN2 expr inh = Primary qHTS for Inhibitors of ATXN expression; 0.72% of 360,000 active; AID 1745845, 2022; HEK-293 ATXN2-luciferase reporter, luminescence, 24 h; Potency, µM (titrated, usually from 57 µM), for the others: at the highest dose activity change, negative = inhibition, actives largely listed as inhibitors; also: potency is read from the fitted curve at half-maximal effect; % is scaled to controls: 0 for no effect and ±100 for the full control effect; nearly all actives have a fitted effect of over 55% in size
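qHTS (up to 57 uM final) was run with 24 h compound exposure of reporter cells at 37 °C. Each well was multiplexed: SteadyGlo luminescence measured ATXN2-luciferase expression after a fluorogenic Gly-Phe-AFC viability readout (25 uM final).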
CtBP-E1A inh = qHTS Assay for Inhibitors of the CtBP/E1A Interaction. AID 651724, 2012. CtBP / adenovirus E1A interaction (AlphaScreen). activity change, % (test concentration not listed). 0.49% of 340,000 active. AlphaScreen GST-E1A/His-CtBP binding, 1536-well; active compounds read low; in the data active = activity change below about -65%; inconclusive = mostly about -30% to -63%; also: % is scaled to controls: 0 for no effect and ±100 for the full control effect
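GST-E1A and His-tagged CtBP (125 nM each as 5X stock) were preincubated with pin-transferred compound for 2 h at 37 °C in the dark, then glutathione donor and nickel acceptor beads were added for 1 h before AlphaScreen reading.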
S2 tox = Viability Counterscreen for Primary qHTS for Inhibitors of ATXN expression; S2 cells (HEK-293 line with an ATXN2-luciferase reporter) viability, CellTiter-Fluor protease fluorescence, 24 h; Potency, µM (doses to about 56.7 µM), most hits filed as cytotoxic; 0.49% of 400,000 active; AID 651635, 2014; also: potency is read from the fitted curve at half-maximal effect; nearly all actives have a fitted effect of over 40% in size
* hit, by the source's call; i = inactive; ? = inconclusive; . = not tested or not shown; ! = not confirmed by another sample. Unless noted, calls follow the shape of the dose curve; as a rule, active = well fitted curve in the direction sought with a large enough effect; inconclusive = small, poorly fitted or top-dose-only effect, or another doubt; inactive = no such curve, though single readings can be large; an effect the other way counts as inactive or inconclusive.

SMILES | Six1-Eya2 blk | TGFb inhibitor | HepG2 tox | ATXN2 expr inh | CtBP-E1A inh | S2 tox
CC1(C)OC[C@@H]2O[C@@]3(C(=O)O)OC(C)(C)O[C@H]3[C@@H]2O1 | . | . | . | -1% | . | i
Cc1cc(Nc2cc(Cl)ccc2C)n2nc(-c3ccccc3)nc2n1 | . | 9% | 3% | -9% | . | i
CCN(CC)CC(=O)OCC(=O)[C@@]1(O)CC[C@H]2[C@@H]3CCC4=CC(=O)CC[C@]4(C)[C@H]3[C@@H](O)C[C@@]21C | . | . | . | -6% | . | i
CCCC/C=C/[C@H](c1ccccc1)[C@H](CO)Cc1cnc2ccccc2c1 | . | ? | -69% | . | . | .
CC(=NNC(=S)N1CC2CCC(CC2)C1)c1ccncn1 | ? | ? | -40% | 0.32µM* | -96* | ?
COc1ccccc1C(=O)N[C@@H]1c2ccccc2C2(CCN(Cc3ccc(C)o3)CC2)[C@H]1O | . | . | . | . | . | i
S=C(NCCCc1cnc[nH]1)NCCCN(Cc1ccc(Cl)cc1)c1ccc(Br)cn1 | . | ? | -98% | ? | . | 28µM*
CCC(C(=O)N1CCN(c2ccc(OC)cc2)CC1)n1nc(C)n2c(cc3occc32)c1=O (stereo not drawn) | . | 10µM* | -20% | -33% | . | ?
COc1ccc(OC)c(NC(=O)CSc2c3c(nc4cc(Cl)ccc24)CCCC3)c1 | . | 10µM* | -46% | . | . | .
CCN(CC)S(=O)(=O)c1cccc2cccnc12 | 5 | -19% | -20% | . | -4 | .
O=C(C=Cc1ccccc1F)c1ccccc1 | 9 | 11µM* | -57% | ? | 6 | .
Oc1c(N=Nc2ccccc2)sc2ccccc12 | ? | -25% | -71% | . | -24 | i
CCCCCCCCCn1c2c(c(=N)c3c1CCC3)CCC2 | 7 | 4.5µM* | -72% | 2µM* | -19 | ?
CCN1CCN(CCCN(Cc2ccco2)C(=S)Nc2ccc(Cl)c(C)c2)CC1 | -12 | -12% | 11µM* | -22% | 2 | i
COc1cc(=O)n2c(c1C(=O)NCc1ccco1)CCN(Cc1ccc(F)cc1Cl)CC2 | . | . | . | . | . | i
COC(=O)c1cccc(C(=O)N2CCc3c(cnc(C)c3CNC(=O)/C=C/c3cccs3)C2)c1 | . | . | . | . | . | i
Cc1ccsc1CN(C)c1ncnc2ccc(-c3ccoc3)cc12 | . | 11µM* | -43% | -15% | . | i
OC[C@@H]1[C@@H](c2ccccc2)C(c2ccc(F)cc2)=NN1c1ccccc1 | 45 | 10µM* | -49% | -10% | 43 | .
CC(C)(C)OC(=O)N1CCC(c2c(C(=O)N3CCN(C4CCCCC4)CC3)cnn2-c2ccccc2)CC1 | -2 | 4% | 1% | . | . | i
CN(CCO)c1cc(Sc2nc3ccccc3s2)c2nonc2c1[N+](=O)[O-] | -11 | ? | -99% | 10µM* | -5 | 14µM*
CC(C)(C)OC(=O)[C@H](Cc1ccccc1)NC(=O)c1[nH]cnc1C(=O)Nc1ccccc1F | -17 | ? | 11µM* | ? | -3 | 18µM*
Oc1cc(-c2cccnc2)cc2cccnc12 | . | ? | -46% | ? | . | ?
